Measurements as given in the supplement of paper PMC6522484.
± gives the standard deviation of the averaged measurements.

Assays:
[1] = test system: DLD1; assay: cell viability (CellTiter-Glo) relative to plate median (fraction of plate median); higher = more viable cells; details: 5 µM; treatment time 24 h; reporter: 7TFP
Outline: (§1)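 Library compounds were added at a final concentration of 5 µM for 24 h to colorectal cancer cells stably transduced with a lentiviral TCF/Wnt firefly luciferase reporter. Reported values are firefly luciferase or CellTiterGlo luminescence, normalised per well to the plate median. Each value averages two independent replicates.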

[2] = test system: HCT116; assay: as above; details: 5 µM; treatment time 24 h; reporter: TCF4/Wnt
Outline: as §1

[3] = test system: SW480; assay: as above; details: 5 µM; treatment time 24 h; reporter: 7TFP
Outline: as §1

[4] = test system: DLD1; assay: TCF/Wnt firefly luciferase reporter signal relative to plate median (fraction of plate median); higher = higher Wnt reporter signal; details: 5 µM; treatment time 24 h; reporter: 7TFP
Outline: as §1

[5] = test system: SW480; assay: as above; details: 5 µM; treatment time 24 h; reporter: 7TFP
Outline: as §1

Compound	cell viability [1]	cell viability [2]	cell viability [3]	TCF/Wnt firefly luciferase reporter signal [4]	TCF/Wnt firefly luciferase reporter signal [5]
COc1cc(OC)c2c(c1Cl)O[C@@]1(C(=O)CC(=O)C[C@H]1C)C2=O	1.02 ± 0.014	0.983 ± 0.14	1.005 ± 0.0071	1.13 ± 0.057	1.02 ± 0.028
CC(=O)Oc1ccc(C(c2ccc(OC(C)=O)cc2)c2ccccn2)cc1	0.806 ± 0.057	0.931 ± 0.15	1.1 ± 0.092	0.65 ± 0.098	1.03 ± 0.085
Cn1c(=O)c2c(ncn2CC(O)CO)n(C)c1=O (stereo not given)	0.916 ± 0.016	0.996 ± 0.049	0.989 ± 0.03	1.09 ± 0.14	1.09 ± 0.05
C/C=C(\C)C(=O)[C@@H](C)/C=C(\C)[C@H]1O[C@@](O)([C@@](O)(CC)C(=O)N[C@@H]2C(=O)N3NCCC[C@@H]3C(=O)N(O)[C@@H](C)C(=O)N(C)[C@H](C)C(=O)N3NCCC[C@H]3C(=O)N[C@H]([C@H](C)O)C(=O)O[C@H]2C(C)C)CC[C@@H]1C	0.983 ± 0.053	1.01 ± 0.17	1.08	1.01 ± 0.065	1.06 ± 0.035
COc1ccc([C@@H]2CC(=O)c3c(O)cc(O[C@@H]4O[C@H](CO[C@@H]5O[C@@H](C)[C@H](O)[C@@H](O)[C@H]5O)[C@@H](O)[C@H](O)[C@H]4O)cc3O2)cc1O	0.995 ± 0.0014	0.973 ± 0.038	1.02 ± 0.014	1.04 ± 0.17	0.988 ± 0.031
C=C1C(=O)O[C@@H]2C[C@@]3(C)CCC[C@H](C)C3=C[C@H]12	1.01 ± 0.02	0.875 ± 0.027	0.96 ± 0.0057	0.985 ± 0.0057	1.03 ± 0.067
COc1ccc(C(=O)O)c(O)c1OC	0.991 ± 0.055	0.977 ± 0.12	0.9195 ± 0.00071	0.803 ± 0.069	0.905 ± 0.19
CS(=O)(=O)c1ccc([C@@H](O)[C@@H](CO)NC(=O)C(Cl)Cl)cc1	0.914 ± 0.055	0.958 ± 0.06	0.925 ± 0.014	0.982 ± 0.018	0.814 ± 0.058
O=C1OC2(c3ccc(O)cc3Oc3cc(O)ccc32)c2ccccc21	1.01 ± 0.047	0.9885 ± 0.0064	1 ± 0.011	1.11 ± 0.085	1.07 ± 0.028
O=c1c(O)cccc2cc(O)c(O)c(O)c12	1.06 ± 0.057	0.914 ± 0.056	1.01 ± 0.037	1.04 ± 0.014	0.944 ± 0.094
N#Cc1ccc2c(c1)N(CCCN1CCC(O)CC1)c1ccccc1S2	0.991 ± 0.07	0.931 ± 0.053	1.01 ± 0.069	0.981 ± 0.056	1.05 ± 0.071
CC(=O)OCC(=O)[C@@]1(O)[C@H](C)C[C@H]2[C@@H]3CCC4=CC(=O)C=C[C@]4(C)[C@@]3(F)[C@@H](O)C[C@@]21C	1.06 ± 0.085	0.952 ± 0.054	1.02 ± 0.088	0.958 ± 0.037	0.969 ± 0.044
CC(=O)OC/C=C(\C)CC/C=C(\C)CC/C=C(\C)CC/C=C(\C)CC/C=C(\C)CC/C=C(\C)CC/C=C(\C)CC/C=C(\C)CCC=C(C)C	1.04 ± 0.042	0.96 ± 0.085	1.06 ± 0.028	0.807 ± 0.072	1.02 ± 0.057
CC1=C(CC(=O)O)c2cc(F)ccc2/C1=C\c1ccc([S+](C)[O-])cc1 (stereo not given)	0.941 ± 0.028	0.901 ± 0.018	0.949 ± 0.1	1.03 ± 0.23	1.03 ± 0.12
COc1cc2oc3cc(OC)c(OC)c(CC=C(C)C)c3c(=O)c2c(O)c1CC=C(C)C	1.08 ± 0.16	1 ± 0.078	1.02 ± 0.054	1.1 ± 0.19	0.968 ± 0.046
COc1ccc2cc([C@H](C)CO)ccc2c1	0.939 ± 0.0028	0.862 ± 0.17	0.9375 ± 0.0021	1.11 ± 0.035	1.04 ± 0.05
CN[C@@H]1[C@H](O[C@H]2[C@H](O[C@H]3[C@H](O)[C@@H](O)[C@H](N=C(N)N)[C@@H](O)[C@@H]3N=C(N)N)O[C@@H](C)[C@]2(O)C=O)O[C@@H](CO)[C@H](O)[C@H]1O	0.962 ± 0.097	0.936 ± 0.044	1.07 ± 0.078	0.817 ± 0.0014	0.935 ± 0.0028
COc1ccc2c(c1)OCC(Cc1ccc(O)c(OC)c1)C2=O (stereo not given)	0.99 ± 0.014	1.04 ± 0.07	0.915 ± 0.049	0.887 ± 0.066	0.971 ± 0.084
CC(O)(P(=O)(O)O)P(=O)(O)O	0.949 ± 0.073	0.943 ± 0.032	0.956 ± 0.037	1 ± 0.13	0.968 ± 0.06
O=c1c(O)c(-c2ccc(O)cc2O)oc2cc(O)cc(O)c12	1.11 ± 0.11	1.155 ± 0.0071	1.15	1.11 ± 0.099	1.11 ± 0.15
CN(C)CCc1c[nH]c2ccc(Cn3cncn3)cc12	0.968 ± 0.011	1.09 ± 0.064	1.03 ± 0.042	1.09 ± 0.2	1.07 ± 0.099
CCOc1ccc(Cc2nccc3cc(OCC)c(OCC)cc23)cc1OCC	0.876 ± 0.016	0.885 ± 0.056	0.921 ± 0.0071	0.99 ± 0.13	0.95 ± 0.099
CC(=O)OCC(=O)[C@@]1(O)CC[C@H]2[C@@H]3CCC4=CC(=O)CC[C@]4(C)[C@@]3(F)[C@@H](O)C[C@@]21C	0.975 ± 0.027	1.07 ± 0.085	0.995 ± 0.022	1.06	1.07 ± 0.11
Cc1cc(O)cc(O)c1C(=O)O	1.03 ± 0.035	1.07 ± 0.1	1.03 ± 0.014	1 ± 0.05	0.925 ± 0.039
Nc1nc(N)c2nc(-c3ccccc3)c(N)nc2n1	0.843 ± 0.047	0.898 ± 0.0042	0.956 ± 0.037	1.11 ± 0.085	1.05 ± 0.028
